# Where “and” joins values, the source holds several entries; their conditions need not be identical. Equal values may be shown once. Among all 1,000 compounds or so, about 250 (25%) were called active. Roughly 31% stayed inconclusive and do not appear here. These entries were drawn from the full list. Potency and affinity values are given separately. Unmarked numbers belong to inactive results. The rule behind the calls is not given here.
# Assay: T. gondii intracellular growth, IFN-gamma absent, dose response, cell-based (AID 1259420);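 note: host cells were HeLa; final incubation lasted 72 hours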
# Details: Toxoplasma gondii growth in host cells, no IFN-gamma
structure (smiles),measurement,setting,value
CC(C)(C)c1nc2ccccc2c2nnc(SCc3ccccn3)n12,max activity,at 19.5 µM unless noted,9.04% [at 0.3 µM]
CN1CCN(Cc2cnc3n2CCN(CC2CCOCC2)C3)CC1,max activity,at 19.5 µM unless noted,22.9% [at 1.2 µM]
CN(C)C(=O)CN1CCOCC2(CCN(CC3CCOC3)CC2)C1 (stereo not given),max activity,at 19.5 µM unless noted,12.7%
CN1CCCN(C(=O)c2cc3c(c4ccccc4n3CC3CC3)n2S(C)(=O)=O)CC1,max activity,at 19.5 µM unless noted,25.4%
O=C(c1cnccn1)N1CC(=O)N2[C@H](CO)[C@H](c3ccc(/C=C/c4ccccc4)cc3)[C@@H]2C1,max activity,at 19.5 µM unless noted,9.53% [at 10 µM]
COC12CC(COC(=O)c3cncc(Br)c3)CN(C)C1Cc1cn(C)c3cccc2c13 (stereo not given),max activity,at 19.5 µM unless noted,-18.1% [at 1.2 µM]
CC(=O)NCc1nnn2c1CN(c1ncccn1)CCC2,max activity,at 19.5 µM unless noted,-8.02% [at 0.6 µM] and 9.77% [at 0.6 µM]
COc1ccc(-c2ccc3c(c2)[C@@H]2[C@@H](CCN2C(=O)c2ccncc2)[C@H](CO)N3C)cc1,max activity,at 19.5 µM unless noted,-18.6% [at 5 µM]
CCC(=O)N1CC[C@@H]2[C@@H](CO)N(C)c3ccc(-c4ccc(C#N)cc4)cc3[C@@H]21,max activity,at 19.5 µM unless noted,-14.1% [at 1.2 µM]
COc1cccc(-c2ccc3c(c2)[C@@H]2[C@@H](CCN2C(=O)c2ccccc2F)[C@@H](CO)N3C)c1,max activity,at 19.5 µM unless noted,24%
CCC(=O)N1CC[C@@H]2[C@H]1c1cc(-c3ccc(C#N)cc3)ccc1N(C)[C@H]2CO,max activity,at 19.5 µM unless noted,-11.1% [at 0.6 µM]
CN1c2ccc(C#Cc3cccnc3)cc2[C@@H]2[C@@H](CCN2C(=O)c2cccc(F)c2)[C@H]1CO,max activity,at 19.5 µM unless noted,5.34%
CC(C)NC(=O)N1CC[C@@H]2[C@H]1c1cc(-c3ccc(F)cc3)ccc1N(C)[C@H]2CO,max activity,at 19.5 µM unless noted,11.4% [at 10 µM]
NC(N)=N/N=C/c1c(Cl)cccc1Cl,max activity,at 19.5 µM unless noted,-13.6% [at 2.35 µM]
C=CCN1C(=O)CCCC12CCCN(S(=O)(=O)Cc1ccccc1)C2 (stereo not given),max activity,at 19.5 µM unless noted,-8.38% [at 10 µM]
CN(C)CCNC(=O)c1c2c(NCc3cccnc3)ncnc2n2ccccc12,max activity,at 19.5 µM unless noted,8.13% [at 10 µM]
CCN1Cc2c(C(=O)Nc3ccc(C)cc3)ncn2-c2ccccc2S1(=O)=O,max activity,at 19.5 µM unless noted,-12.3% [at 0.16 µM]
CC(C)N1c2ccc(F)cc2[C@@H]2CN(C(=O)c3ccco3)CC[C@H]21,max activity,at 19.5 µM unless noted,9.4%
Cc1ccccc1-c1ccc([C@@H]2[C@@H](CO)N3CCCCN(S(=O)(=O)Cc4ccccc4)C[C@H]23)cc1,max activity,at 19.5 µM unless noted,6.43% [at 10 µM]
Cc1ccoc1C(=O)N1CC[C@H]2CO[C@@H](CN3CCN(C)CC3)[C@@H]2C1,max activity,at 19.5 µM unless noted,-13%
COc1ccc(C[C@H]2CN(C(=O)c3ccnn3C)CC[C@H]2OC)cc1,max activity,at 19.5 µM unless noted,-12.6% [at 5 µM]
O=C(Nc1ccccc1)[C@@H]1[C@@H](CO)[C@@H]2Cn3c(ccc(C4=CCCCC4)c3=O)[C@@H]2N1Cc1cocn1,max activity,at 19.5 µM unless noted,-11.6% [at 10 µM]
CCOCC1CC2(CCN(C(=O)COc3ccc(C)cc3)CC2)CO1 (stereo not given),max activity,at 19.5 µM unless noted,-10.4% [at 5 µM]
CCN1CC2(CCN(C(=O)COc3ccccc3)CC2)COc2ccccc2S1(=O)=O,max activity,at 19.5 µM unless noted,-3.38% [at 2.6 µM]
CC(C)n1ncc(NC(=O)Cn2ccc(-c3ccc(C(F)(F)F)cc3)n2)n1,max activity,at 19.5 µM unless noted,-7.47% [at 0.3 µM]
C[C@H]1[C@H](NC(=O)/C(=N\OC(C)(C)C(=O)O)c2csc(N)n2)C(=O)N1S(=O)(=O)O,max activity,at 19.5 µM unless noted,-8.75% [at 1.35 µM]
CCc1cnc(N2[C@H](C#N)[C@@H](c3ccc(C#Cc4ccccc4F)cc3)[C@H]2CO)s1,max activity,at 10 µM,8.24%
same,max activity,at 19.5 µM,32.4%
CCS(=O)(=O)N1CC(=O)N2[C@H](CO)[C@@H](c3ccc(-c4cccc(F)c4)cc3)[C@@H]2C1,max activity,at 0.6 µM,7.66%
same,max activity,at 1.2 µM,-9.75%
CCc1cnc(N2[C@@H](C#N)[C@@H](c3ccc(C4=CCCCC4)cc3)[C@@H]2CO)s1,max activity,at 19.5 µM unless noted,-7.27%
CCS(=O)(=O)N1[C@H](CO)[C@@H](c2ccc(C#Cc3ccccc3F)cc2)[C@@H]1C#N,max activity,at 19.5 µM unless noted,10.1% [at 2.35 µM]
OC[C@@H]1[C@@H](c2ccc(C#Cc3ccccc3F)cc2)[C@H]2CN(CC3CCOCC3)CCCCN12,max activity,at 19.5 µM unless noted,24.4%
OC[C@H]1[C@H](c2ccc(C#Cc3ccccc3F)cc2)[C@H]2CN(CC3CCOCC3)CCCCN21,max activity,at 19.5 µM unless noted,7.1% [at 0.16 µM]
CCC(=O)N1CC(=O)N2[C@@H](CO)[C@@H](c3ccc(C#CCC(C)C)cc3)[C@@H]2C1,max activity,at 19.5 µM unless noted,8.67% [at 0.3 µM]
O=C(NC1CCCCC1)N1C[C@@H]2N[C@H](C1)C2c1ccc(-c2ccc(F)cc2)cc1 (stereo not given in full),max activity,at 19.5 µM unless noted,22.3% [at 10 µM]
COC[C@@H]1CN(CC2CC2)C[C@@]12CCN(CCc1ccccc1)C2,max activity,at 19.5 µM unless noted,18.3%
N#Cc1cccc(-c2ccc3c(c2)[C@@H]2[C@@H](CCN2C(=O)c2ccccc2F)[C@@H](CO)N3)c1,max activity,at 19.5 µM unless noted,-14.2% [at 1.2 µM]
Cc1ccccc1S(=O)(=O)N1CCCCN2[C@H](CO)[C@H](c3ccc(C#CCN(C)C)cc3)[C@H]2C1,max activity,at 19.5 µM unless noted,8.8%
CCN1CC(C(=O)O)CN2CCN(C(=O)c3ccncc3F)CC2C1 (stereo not given),max activity,at 19.5 µM unless noted,-9.96% [at 1.2 µM]
CC[C@H](C(=O)N1CCCC[C@H]1C(=O)O[C@H](CCc1ccc(OC)c(OC)c1)c1cccc(OCC(=O)NCCNC(=O)COc2cccc([C@@H](CCc3ccc(OC)c(OC)c3)OC(=O)[C@@H]3CCCCN3C(=O)[C@@H](CC)c3cc(OC)c(OC)c(OC)c3)c2)c1)c1cc(OC)c(OC)c(OC)c1,max activity,at 19.5 µM unless noted,-10.8% [at 5 µM]
C1=CC[C@H]2CN(c3ncnc4[nH]ccc34)C[C@H]2C1,max activity,at 19.5 µM unless noted,15.7% [at 10 µM]
CCN1CCn2c(-c3cccc(F)c3)cnc2C12CCN(c1ncccn1)CC2,max activity,at 19.5 µM unless noted,-16.6% [at 2.6 µM]
FC(F)(F)C1CN(c2cc(-c3ccccc3)nc3ccccc23)CCO1 (stereo not given),max activity,at 19.5 µM unless noted,-8.74% [at 1.2 µM]
Fc1ccc(F)c(CN2[C@@H]3CNC[C@H]2C3c2ccc(-c3ccncc3)cc2)c1 (stereo not given in full),max activity,at 0.16 µM,-17.4%
same,max activity,at 10 µM,-4.19%
C/C=C/c1ccc(C2[C@H]3CNC[C@@H]2N3Cc2ccc3c(c2)OCO3)cc1 (stereo not given in full),max activity,at 19.5 µM unless noted,11.3%
C[C@@H]1CN([C@@H](C)CO)C(=O)Cc2cc(NS(=O)(=O)c3ccc(Cl)cc3)ccc2O[C@@H]1CN(C)C(=O)Nc1ccc(C(F)(F)F)cc1,max activity,at 19.5 µM unless noted,23.3%
CC(C)N1CCC(c2ccnc3c(C(=O)N4CCCN(C)CC4)ncn23)CC1,max activity,at 19.5 µM unless noted,-10.4% [at 5 µM]
C/C=C/c1ccc([C@H]2[C@H](CO)N3C(=O)CN(C(=O)NC4CCCCC4)C[C@@H]23)cc1,max activity,at 19.5 µM unless noted,-12.8%
COCC(=O)N1[C@H](C#N)[C@H](c2ccc(C#CCC3CCCC3)cc2)[C@@H]1CO,max activity,at 19.5 µM unless noted,6.51% [at 10 µM]
N#C[C@@H]1[C@@H](c2ccc(C#Cc3cccnc3)cc2)[C@@H](CO)N1C(=O)NC1CCCCC1,max activity,at 19.5 µM unless noted,-10.9%
N#C[C@@H]1[C@H](c2ccc(-c3cccc(F)c3)cc2)[C@@H](CO)N1C(=O)NC1CCCC1,max activity,at 19.5 µM unless noted,22.7%
N#C[C@H]1[C@H](c2ccc(-c3cccc(F)c3)cc2)[C@H](CO)N1C(=O)NC1CCCC1,max activity,at 19.5 µM unless noted,27.1%
N#C[C@H]1[C@@H](c2ccc(-c3cccc(F)c3)cc2)[C@H](CO)N1C(=O)NC1CCCC1,max activity,at 1.2 µM,-11.5%
same,max activity,at 19.5 µM,14.4%
CCC(C)NC(=O)Cn1c(=O)c(S(=O)(=O)c2ccccc2)cc2ccccc21 (stereo not given),max activity,at 19.5 µM unless noted,-6.38% [at 1.2 µM]
COc1ccc(CN2C[C@@H]3CN(Cc4cnn(C)c4)C[C@H]3C2=O)cc1,max activity,at 19.5 µM unless noted,-13% [at 10 µM]
Cc1cccc(S(=O)(=O)N2C[C@H]3[C@@H](c4ccccc42)[C@@H](CO)N3C(=O)c2ccccc2)c1,max activity,at 19.5 µM unless noted,6.73% [at 0.16 µM]
COCCC(=O)N1C[C@H](OCc2ccccn2)[C@@H]2COC[C@@H]21,max activity,at 19.5 µM unless noted,-16.7% [at 0.3 µM]
Oc1cccc(-c2nccn2-c2cccc(-c3ccn[nH]3)c2)c1,max activity,at 19.5 µM unless noted,-6.88% [at 10 µM]
O=S(=O)(Cc1ccccc1)N1CC2CN(Cc3cccc(Cl)c3)CC2C1 (stereo not given),max activity,at 19.5 µM unless noted,19.1%
Cc1ccccc1-c1ccc([C@H]2[C@@H](CO)N3C(=O)CN(C(=O)c4ccncc4)C[C@H]23)cc1,max activity,at 19.5 µM unless noted,-12.2% [at 5 µM]
CC(C)CNc1nc2c(cc1C(=O)NC(C)C)CCN(c1ccncn1)CC2,max activity,at 19.5 µM unless noted,-10.6% [at 5 µM]
COc1ccccc1-c1ccc([C@@H]2[C@H]3CN(C(=O)c4cccnc4)CCCCN3[C@H]2CO)cc1,max activity,at 19.5 µM unless noted,9.09% [at 0.16 µM]
COc1ccccc1-c1ccc([C@@H]2[C@H](CO)N3CCCCN(C(=O)c4cccnc4)C[C@@H]23)cc1,max activity,at 19.5 µM unless noted,16.2%
COc1ccccc1-c1ccc([C@@H]2[C@@H](CO)N3CCCCN(C(=O)c4cccnc4)C[C@@H]23)cc1,max activity,at 19.5 µM unless noted,-4.65% [at 5 µM]
O=C(Nc1ccccc1F)N1CCCCN2[C@H](C1)[C@H](c1ccc(/C=C/c3ccccc3)cc1)[C@@H]2CO,max activity,at 19.5 µM unless noted,13.2%
CCN1C(=O)CO[C@H]2CN(C(=O)c3cnc4ccccc4c3)C[C@@H]21,max activity,at 19.5 µM unless noted,-7.5% [at 0.16 µM]
Cn1cnc2c1C(C(=O)O)CN(C(=O)c1ccsc1)C2 (stereo not given),max activity,at 19.5 µM unless noted,-15.3% [at 10 µM]
